Results on 40 molecules are retold here after PubChem BioAssay (EPA / NIEHS).

SMILES strings stand for the structures. “And” between values parts separate entries of the source, which are not always exact repeats. Identical values can stand only once. The source made the active and inactive calls. The calls were made as follows: active = hit-call score of the fitted dose curve at least 0.9, where 1 is the maximum; inactive = score below 0.9.

This experiment can be described thus: BSK_SAg_Proliferation: Cell Proliferation Assessment in the BioMAP Diversity Plus: SAg Assay (AID 2283095). The following applies: primary human HUVEC with PBMC. The method, then: BSK_SAg is a cell-based, multiplexed-readout assay that uses umbilical vein endothelium and peripheral blood mononuclear cells, a human vascular primary cell co-culture, with measurements taken at 24 hours after chemical dosing in a 96-well plate.BSK_SAg_Proliferation is an assay component in the BSK_SAg assay. It measures protein content, a form of viability reporter, as detected with absorbance signals by Sulforhodamine staining technology. Data from the assay component BSK_SAg_Proliferation was analyzed into 1 assay endpoint. This assay endpoint, BSK_SAg_Proliferation, was analyzed with bidirectional fitting relative to DMSO as the negative control and baseline of activity. Using a type of viability reporter, measures of total protein for gain or loss-of-signal activity can be used to understand the viability at the cellular-level. Furthermore, this assay endpoint can be referred to as a secondary readout, because this assay has produced multiple assay endpoints where this one serves a viability function. To generalize the intended target to other relatable targets, this assay endpoint is annotated to the cell cycle intended target family, where the subfamily is proliferation.
The levels of cell surface (or secreted, indicated by the prefix "s") biomarker endpoints were measured by ELISA. Overt cytotoxicity to cells in confluent adherent cultures (all systems other than the BT system) was assessed by measuring total protein levels using sulforhodamine B (SRB) staining in parallel cultures at the time of biomarker measurements, indicated as SRB endpoints. For proliferation assays for adherent cell types, individual cell types are cultured at sub-confluence and relative cell numbers quantified by SRB staining at time points optimized for each system (48 h: 3C and CASM3C systems; 72 h: BT and HDF3CGF systems; 96 h: SAg system). SRB was performed by staining cells with 0.1% SRB after fixation with 10% TCA and reading wells at 560 nm.Viability and proliferation of PBMC (T cells) was quantified by Alamar Blue reduction for the SAg and BT systems. For PBMC viability (referred to as PBMC Cytotoxicity within the assay endpoint names), cells were plated (75,000/well in a 96-well plate) and then chemical samples added for 1 h before addition of activators, SEB and TSST-1 (20 ng/mL final concentration each). Cells were incubated for 90 h. Then, Alamar Blue (20 uL/well) (Invitrogen, Cat DAL1100) was added for 6 h, and the plates were read with a fluorescence microplate reader at 546/580 nm (excitation/emission). For PBMC proliferation, cells were plated and activated as above but incubated for only 16 h prior to addition of Alamar Blue. Plates were read after 6 h.
Turning to `CN(C)C(=O)Nc1cccc(C(F)(F)F)c1`, the outcome was inactive.

Take `CCCSP(=O)(OCC)Oc1ccc(Br)cc1Cl` (stereo not given): the half-maximal activity concentration (AC50) (commonly the concentration at which the activity in the assay is half-maximal) was 29.3 µM (active).

In the case of `CNC(=O)ON=C(C)SC`, the outcome was inactive.

On to `CCC(=NOC/C=C/Cl)C1=C(O)CC(C2CCOCC2)CC1=O` (stereo not given), for which the result was inactive.

As for `COP(=O)(OC)SCn1c(=O)oc2cc(Cl)cnc21`, the AC50 was 12.2 µM (active).

`CCCCN(CC)c1c([N+](=O)[O-])cc(C(F)(F)F)cc1[N+](=O)[O-]`: the AC50 is 18.9 µM (active).

Take `CCOP(=O)(NC(C)C)Oc1ccc(SC)c(C)c1` (stereo not given): the outcome was inactive.

`S=C1NCCN1`: the outcome was inactive.

On to `CCCCOC(=O)c1ccccc1C(=O)O`, for which the result was inactive.

With `Cc1nn(-c2cc(NS(C)(=O)=O)c(Cl)cc2Cl)c(=O)n1C(F)F`, the result was inactive.

For the molecule `CCOP(=S)(OCC)Oc1ccc([N+](=O)[O-])cc1`, the concentration at half-maximal activity (AC50) is 32.1 µM (active).

`C=C(C)[C@H]1Cc2c(ccc3c2O[C@@H]2COc4cc(OC)c(OC)cc4[C@@H]2C3=O)O1`: the AC50 is 5.57 µM (active).

As to `C[N+]1(C)CCCCC1`, the result was inactive.

Take `CC(=NC#N)N(C)Cc1ccc(Cl)nc1`: the result was inactive.

`CN1COCN(Cc2cnc(Cl)s2)C1=N[N+](=O)[O-]`: the outcome was inactive.

As to `CC1=NNC(=O)N(/N=C/c2cccnc2)C1`, the result was inactive.

With `CCOP(=O)(SC(C)CC)N1CCSC1=O` (stereo not given), the result was inactive.

Turning to `CNC(=O)ON=C(SC)C(=O)N(C)C`, the AC50 was 20 µM (active).

As for `CCCCSP(=O)(SCCCC)SCCCC`, the half-maximal activity concentration (AC50) is 36.2 µM (active).

As for `CSc1nc(NC(C)C)nc(NC(C)C)n1`, the result was inactive.

Take `CSC1=N[C@@](C)(c2ccccc2)C(=O)N1Nc1ccccc1`: the concentration at half-maximal activity (AC50) was 9.67 µM (active).

For `CCOP(=O)(OCC)Oc1cc(C)nc(C(C)C)n1`, the result was inactive.

On to `CN(C)[C@@H]1C(=O)C(C(N)=O)=C(O)[C@@]2(O)C(=O)C3=C(O)c4c(O)cccc4[C@@](C)(O)[C@H]3[C@H](O)[C@@H]12`, for which the result was inactive.

For `O=c1ccc(=O)[nH][nH]1`, the result was inactive.

As for `COc1cc(OC)nc(Sc2cccc(Cl)c2C(=O)O)n1`, the result was inactive.

With `CN(C)NC(=O)CCC(=O)O`, the outcome was inactive.

Regarding `CCC(=O)Nc1ccc(Cl)c(Cl)c1`, the result was inactive.

Consider `CON=C(C(=O)OC)c1ccccc1CON=C(C)c1cccc(C(F)(F)F)c1`, for which the AC50 is 3.9 µM (active).

Consider `CCOC(=O)COc1cc(-c2nn(C)c(OC(F)F)c2Cl)c(F)cc1Cl`, for which the outcome was inactive.

Regarding `CCOP(=S)(OCC)Oc1ccc2c(C)c(Cl)c(=O)oc2c1`, the AC50 is 5.08 µM (active).

Turning to `CCNc1nc(Cl)nc(NC(C)(C)C#N)n1`, the result was inactive.

Take `COP(=O)(NC(C)=O)SC` (stereo not given): the result was inactive.

Consider `Cc1cc(C2CC2)nc(Nc2ccccc2)n1`, for which the AC50 is 34.3 µM (active).

Regarding `CCOP(=S)(OCC)OC(Cl)C(Cl)(Cl)Cl` (stereo not given), the concentration at half-maximal activity (AC50) was 33.5 µM (active).

As for `CC(C1CC1)C(O)(Cn1cncn1)c1ccc(Cl)cc1` (stereo not given), the result was inactive.

`CSc1nnc(C(C)(C)C)c(=O)n1N`: the outcome was inactive.

With `O=C(O)c1cc(Oc2ccc(C(F)(F)F)cc2Cl)ccc1[N+](=O)[O-]`, the result was inactive.

For `O=[N+]([O-])c1cc(C(F)(F)F)c(Cl)c([N+](=O)[O-])c1Nc1ncc(C(F)(F)F)cc1Cl`, the concentration at half-maximal activity (AC50) was 318 nM (active) and 526 nM (active).

For `CCCOc1nn(C(=O)NS(=O)(=O)c2ccccc2C(=O)OC)c(=O)n1C`, the outcome was inactive.

On to `COP(=O)(OC)OC(Br)C(Cl)(Cl)Br` (stereo not given), for which the AC50 was 7.28 µM (active).
